Screens from PubChem.
Compounds with a hit are over-represented: about 12% of the library has one in this group of screens.
L major viab: inhibitors of Leishmania major promastigote growth | Leishmania major promastigotes, resazurin fluorescence viability | inhibition, % at 10 µM | 200,000 compounds, 9% hits | AID 1063; in the data active = inhibition above about 50%;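 note: promastigotes grown with compound for 44 hours at 28 °C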
INS promoter inh: TRM-6 insulin promoter activity inhibition. TRM-6 cells (human fetal islet line), insulin promoter-eGFP reporter, imaging; reporter expression induced with tamoxifen. inhibition, % at 2 µM. 130,000 compounds, 0.9% hits;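 active = inhibition above the mean plus 3 SD, with well images judged a real hit on visual review, cut at about 60% in these data, passing the limit was not always enough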
WT yeast gro inh: growth inhibition of WT yeast, mitochondrial fusion screen; 190,000 compounds, 2.1% hits; inhibition, % at 10 µM; mitochondrial fusion phenotypic screen, WT strain; in the data active = inhibition above about 58%; tested in S. cerevisiae
Insulin prom up: MIN6 insulin promoter up-regulation; 190,000 compounds, 0.3% hits; MIN6 insulin promoter-GFP reporter, high-content imaging; active compounds read high; z-score at 5 µM; AID 1625;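 active = z-score above 3 at 5 µM with at least 500 cells counted in the well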
ROMK mod: modulators of human ROMK potassium channel | 130,000 compounds, 2% hits | Tet-inducible ROMK, thallium flux fluorescence; actives lie on both sides | B-score at 10 µM | AID 1918 | P48048;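 active = signal ratio slope over the read window, or its plate-corrected B-score, at least 3 SD from the plate mean, either direction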;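 note: B-score of the F/F0 ratio slope over 7 to 12 s after thallium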
KCC2 mod: KCC2 (human) Cl- transport modulation. Q9H2X9. KCC2 cells, thallium flux FluoZin-2 fluorescence. B-score of Tl+ flux slope (higher = more flux/activation; lower = inhibition) at 10 µM. 190,000 compounds, 2.2% hits;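 active = thallium flux slope and its plate-corrected score both differing from the plate sample mean at a set confidence after two filtering rounds, in either direction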;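 note: slope of fluorescence scaled to starting intensity during 10 to 20 s after thallium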
Target sequence (Q9H2X9 whole entry, looked up): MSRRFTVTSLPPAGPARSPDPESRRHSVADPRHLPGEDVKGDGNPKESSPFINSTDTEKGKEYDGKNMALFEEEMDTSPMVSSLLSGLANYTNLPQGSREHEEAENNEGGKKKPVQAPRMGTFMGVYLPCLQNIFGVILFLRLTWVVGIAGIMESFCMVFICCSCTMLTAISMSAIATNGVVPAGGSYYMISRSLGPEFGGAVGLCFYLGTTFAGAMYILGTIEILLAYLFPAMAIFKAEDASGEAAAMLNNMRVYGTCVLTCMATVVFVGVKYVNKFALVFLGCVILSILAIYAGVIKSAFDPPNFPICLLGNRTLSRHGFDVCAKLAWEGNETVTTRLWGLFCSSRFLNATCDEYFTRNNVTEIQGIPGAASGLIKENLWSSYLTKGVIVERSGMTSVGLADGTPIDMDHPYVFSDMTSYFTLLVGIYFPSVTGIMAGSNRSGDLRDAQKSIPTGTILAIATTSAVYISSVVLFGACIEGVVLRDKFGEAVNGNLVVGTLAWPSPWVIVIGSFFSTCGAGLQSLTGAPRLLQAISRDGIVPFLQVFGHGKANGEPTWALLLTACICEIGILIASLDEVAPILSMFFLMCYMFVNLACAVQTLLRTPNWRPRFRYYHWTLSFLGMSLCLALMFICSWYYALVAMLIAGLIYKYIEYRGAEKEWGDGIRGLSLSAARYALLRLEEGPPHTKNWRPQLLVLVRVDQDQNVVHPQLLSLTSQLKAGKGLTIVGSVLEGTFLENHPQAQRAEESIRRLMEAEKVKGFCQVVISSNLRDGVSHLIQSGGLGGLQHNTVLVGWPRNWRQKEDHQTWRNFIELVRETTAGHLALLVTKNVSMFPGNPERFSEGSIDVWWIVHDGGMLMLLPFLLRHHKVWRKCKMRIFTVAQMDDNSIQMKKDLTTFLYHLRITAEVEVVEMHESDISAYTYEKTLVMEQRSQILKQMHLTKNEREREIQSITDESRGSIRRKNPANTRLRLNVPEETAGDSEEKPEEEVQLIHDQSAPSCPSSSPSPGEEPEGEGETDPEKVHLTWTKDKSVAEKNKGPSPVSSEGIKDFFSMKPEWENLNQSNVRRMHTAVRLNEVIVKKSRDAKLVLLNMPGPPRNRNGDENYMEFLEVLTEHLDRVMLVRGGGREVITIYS
* hit, by the source's call; · = no result shown.

SMILES | L major viab | INS promoter inh | WT yeast gro inh | Insulin prom up | ROMK mod | KCC2 mod
COCCNC(=O)CSc1ncnc2sccc12 | 2.4 | -2.3 | -6.1 | 0.39 | · | 0.159
Nc1nc(SCC(=O)Nc2ccc3c(c2)OCO3)n[nH]1 | -1.5 | · | -0.1 | 0.07 | 0.301 | -0.158
O=C(COC(=O)CCSc1ccc(Cl)cc1)NCCc1ccccc1 | -5.0 | · | 2.1 | -0.36 | · | 0.2
O=C(NCCc1ccccc1)c1ccc2nc(-c3ccco3)c(-c3ccco3)nc2c1 | 71.6* | -21.1 | 25.9 | -0.12 | -0.486 | -0.665
O=C(Oc1ccc(NC2=C(Cl)C(=O)c3ccccc3C2=O)cc1)c1ccc([N+](=O)[O-])cc1 | 8.1 | 62.5* | 12.7 | -0.06 | -0.529 | 1.23
CCN1CCN(C(=O)CN2C(=O)c3cccc4cccc2c34)CC1 | -3.4 | 44.4 | -1.9 | 0.88 | -0.0472 | -0.146
CCN1CCN(CCCNC(=O)c2csc3c2CCCCC3)CC1 | 99.5* | -9.1 | 11.5 | -0.28 | · | -0.0643
Cc1ccc(OCC(=O)OCc2c(C)noc2C)cc1C | -5.8 | 16.2 | 2.3 | -0.4 | 0.963 | 1.22
NC(=O)c1ccccc1N/C=C/C(=O)c1ccc(Cl)cc1Cl | 85.9* | 74.4* | 0.3 | -0.1 | · | -1.33
Cc1c(Cl)cccc1-c1ccc(/C=N/n2cnnc2)o1 | 68.8* | 5.6 | 41.3 | · | 0.0144 | -0.0505
C/C(CC(=O)Nc1ccccc1Cl)=N\NC(=O)C(=O)NCCO | -1.0 | · | -10.5 | 0.6 | · | -1.34
O=C(Nc1cccn(Cc2c(F)cccc2Cl)c1=O)NC1CCCCC1 | 79.7* | · | 17.8 | 0.37 | 2.43 | -0.428
O=C1C2C3C=CC(C3)C2C(=O)N1CCN1CCN(S(=O)(=O)c2ccc3ccccc3c2)CC1 (stereo not given) | 23.9 | -75.0 | 10.9 | -0.01 | -1.06 | -0.0187
COc1ccc(CCNC(=O)c2ccc(N(C)S(=O)(=O)c3ccc(C)cc3)cc2)cc1 | 17.0 | · | 10.9 | -0.29 | 0.937 | 0.256
COc1ccc(-n2c(-c3ccc(F)cc3)cnc2SCC(=O)NCc2ccco2)cc1 | 100.0* | -32.1 | -0.7 | 0 | -1.93 | ·
COc1ccc(N(C(=O)CCl)C(C(=O)NCCc2ccccc2)c2cccs2)cc1 (stereo not given) | 100.4* | -163.2 | 55.1 | · | -3.78 | -0.196
CCc1ccccc1NC(=S)NC1CC2CCC(C1)N2Cc1ccco1 (stereo not given) | 71.3* | 10.0 | -0.4 | -0.97 | · | ·
CC(C)c1ccccc1NC(=S)NN(Cc1ccccc1)c1ccccc1 | 54.1* | -11.6 | 62.0* | -0.62 | · | 0.812
CCOC(=O)C(C(=O)OCC)C(C(=O)OCC)N1CCOCC1 (stereo not given) | 100.5* | -50.0 | 37.9 | · | · | 0.0124
CC1=NOC(=O)/C1=C\c1ccc(-c2ccc(Br)cc2C(=O)O)o1 | -3.8 | · | -12.5 | 0.73 | 0.634 | -0.372
Cc1ccc(-c2cc(NC(=O)CCl)n(-c3ccccc3)n2)cc1 | 100.2* | 40.0 | 7.1 | · | -2.64 | -0.142
O=C(Nc1ccc(S(=O)(=O)N2CCCc3ccccc32)cc1)C1CCCO1 (stereo not given) | 15.1 | -107.7 | -13.2 | 0.82 | · | -1.08
CC(C)Oc1ccc(C(=O)NC2(C(F)(F)F)NC(=O)N(CCCc3ccccc3)C2=O)cc1 (stereo not given) | 35.8 | 28.6 | 64.9* | 0 | -0.559 | 1.06
S=C(Nc1ccc(Nc2ccccc2)cc1)NC1CCCCCC1 | 23.8 | · | 80.5* | -1.52 | -1.92 | -0.0298
CCOC(=O)CSc1nc2sc(C)c(C)c2c(=O)[nH]1 | -0.5 | 25.0 | 17.1 | 1.3 | · | -1.52
SMILES | L major viab | INS promoter inh | WT yeast gro inh | Insulin prom up | ROMK mod | KCC2 mod
CC(=O)NC(O)C(=O)c1ccco1 (stereo not given) | -5.0 | · | 4.1 | -0.21 | 0.401 | -0.137
S=C(NNc1cccc(Cl)c1)NC1CCCCC1 | 31.0 | · | 61.2* | -0.05 | -1.7 | 0.0281
Cc1ccc(Nc2nc(N)nc(CN3CCc4ccccc4C3)n2)cc1 | 18.0 | -15.8 | 6.4 | 0.39 | · | -0.503
CCNC(=S)N1CCN(c2ccc([N+](=O)[O-])cc2)CC1 | 5.1 | · | -5.4 | -0.89 | -0.566 | 1.89
CCOc1ccc(S(=O)(=O)NCC2CCCO2)c2cccnc12 (stereo not given) | -0.1 | -375.0 | -4.2 | 0.69 | · | 0.472
C[n+]1cc(C(=O)N2CCCCC2)ccc1/C=C/c1c[nH]c2ccccc12 | 0.1 | · | 9.4 | 3.95* | · | ·
CCOC(=O)C(C(=O)OCC)=C1OC(=O)c2ccccc21 | -6.3 | · | 5.3 | 0.25 | · | -0.137
O=[N+]([O-])c1ccc(/C=N/n2c(COc3ccccc3)n[nH]c2=S)cc1 | -5.7 | 56.7 | 2.4 | 0.09 | · | 0.482
Cc1ccc(-n2nc(C)c3c(=O)[nH]c(C(F)(F)F)nc32)cc1 | 24.6 | -21.6 | -15.5 | 0.77 | -0.413 | 0.00747
O=C(N/N=C/c1c[nH]c2ccccc12)c1[nH]c2ccc(Br)cc2c1-c1ccccc1 | 3.0 | -233.3 | 96.0* | -0.63 | 0.121 | 0.842
COC(=O)C1=C2SC(C)C(=O)N2C(N)=C(C#N)C1c1ccc(OC)c(OC)c1 (stereo not given) | -9.0 | 81.8* | -7.8 | 0.79 | · | 0.052
O=C(Oc1ccc2cc(Br)ccc2c1)N1CCCCCC1 | 30.4 | -13.2 | 67.9* | -0.21 | 0.57 | -0.829
CN(C)/C=C(\C=N\OCc1ccc(Cl)cc1Cl)C(=O)Nc1ccc(Cl)c(Cl)c1 | -2.4 | -40.7 | 83.6* | 0 | · | ·
COc1ccc(CCNC(=S)NC2CCN(Cc3ccccc3)CC2)cc1OC | 3.1 | · | 3.2 | 0.35 | 0.121 | -1.62
COc1ccc(/C=C/C(=O)NC2CCCCCC2)cc1S(=O)(=O)N1CCOCC1 | 97.9* | 13.9 | -10.9 | -0.05 | -0.0156 | 1.18
Cc1nc2nc(-c3ccc(Cl)cc3)[nH]n2c(=O)c1C | 13.1 | -44.2 | -9.3 | 0 | · | -0.1
CC1CCC2(CC1)NC(=S)N(c1ccccc1)N2 (stereo not given) | 79.4* | 37.5 | 19.0 | 0.63 | 0.519 | 0.681
CCCCSc1cnn(-c2ccccc2)c(=O)c1SCCCC | 78.7* | 33.3 | 64.3* | · | -0.704 | -0.705
Cn1c(=O)c2cc(S(=O)(=O)NCCC(=O)N3CC=C(c4ccccc4)CC3)ccc2n(C)c1=O | 2.7 | 27.3 | 14.5 | -0.97 | · | -0.404
O=c1cc(CN2CCCCC2)nc(C2CC2)[nH]1 | -2.6 | 60.0 | -0.7 | · | 0.591 | 0.162
CCOC(=O)c1sc2ncnc(OC)c2c1C | -4.0 | -75.0 | 4.4 | 1.8 | -0.141 | ·
O=C(Nc1c(C(=O)O)[nH]c2ccccc12)NC1CCCCC1 | 19.2 | 10.7 | 3.6 | 0.8 | · | ·
CC1CC(C)CN(CCCOc2ccccc2[N+](=O)[O-])C1 (stereo not given) | 81.0* | 6.7 | 4.2 | 0.95 | -0.424 | -0.0412
S=C(NCc1ccc(Cl)cc1)NC1CCN(Cc2ccccc2)CC1 | 80.0* | · | 18.7 | -0.71 | 0.678 | -1.53
CCN(CC)c1ccc(/C=N/N2CCN(Cc3ccccc3)CC2)cc1 | 8.8 | 0.0 | 4.4 | 0.88 | 0.64 | -0.349
O=C(CSc1nccc(=O)[nH]1)Nc1ccc(F)c([N+](=O)[O-])c1 | 50.5* | -10.8 | 10.2 | 0.44 | 0.296 | 0.158
